Bioassay records from PubChem BioAssay.
ALOX12 inhib = inhibitors of human 12-lipoxygenase (ALOX12); P18054; purified 12-hLO, xylenol orange hydroperoxide absorbance; Potency, µM (highest dose often 57.1 µM), for the others: at the top dose activity change, negative = inhibition, actives largely listed as inhibitors; hit rate 0.12% among 150,000; note: potency is the fitted concentration of half-maximal effect; nearly all actives have a fitted effect of over 55% in size
Target sequence (P18054 whole entry, looked up): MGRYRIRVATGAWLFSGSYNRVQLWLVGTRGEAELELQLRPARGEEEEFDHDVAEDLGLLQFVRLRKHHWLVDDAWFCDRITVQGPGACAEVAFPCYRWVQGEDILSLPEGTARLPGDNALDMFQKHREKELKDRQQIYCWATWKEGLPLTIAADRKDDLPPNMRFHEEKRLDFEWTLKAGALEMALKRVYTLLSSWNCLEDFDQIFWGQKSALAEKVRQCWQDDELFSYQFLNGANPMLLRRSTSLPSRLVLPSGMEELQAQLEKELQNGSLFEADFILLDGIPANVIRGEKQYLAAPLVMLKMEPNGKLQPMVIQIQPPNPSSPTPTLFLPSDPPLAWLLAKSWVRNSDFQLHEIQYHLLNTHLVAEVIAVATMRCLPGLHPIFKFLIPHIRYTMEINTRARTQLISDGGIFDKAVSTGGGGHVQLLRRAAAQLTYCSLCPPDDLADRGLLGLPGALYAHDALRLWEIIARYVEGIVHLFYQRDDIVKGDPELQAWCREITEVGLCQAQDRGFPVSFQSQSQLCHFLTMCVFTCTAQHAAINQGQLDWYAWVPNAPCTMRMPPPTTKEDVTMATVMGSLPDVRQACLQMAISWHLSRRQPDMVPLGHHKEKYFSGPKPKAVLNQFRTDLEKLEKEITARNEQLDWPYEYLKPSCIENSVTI
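Purified human 12hLO (150 nM), preincubated 15 min with compound, then 40 uM arachidonic acid for 30 min, room temperature, Hepes pH 7.0 with 0.01% Triton X-100. Hydroperoxide detected by ferrous iron/xylenol orange; 573/405 nm absorbance ratio gives reaction progress.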
HPGD inh = HPGD (human) dehydrogenase inhibition; P15428; purified HPGD, NADH fluorescence kinetic, PGE2 substrate; Potency, µM, for inactives: top-dose activity change, negative = inhibition, actives largely listed as inhibitors; hit rate 4.3% among 150,000; AID 894; active = well fitted inhibition curve with a large enough effect, not every such curve was filed as active; inconclusive = small, poorly fitted or top-dose-only effect, or another doubt; inactive = no such curve, though single readings can be large or run the other way; note: potency is the fitted concentration of half-maximal effect
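20 nM HPGD preincubated 15 min at room temperature with compound in 50 mM Tris-HCl pH 8, 0.01% Tween 20. Started with 1 mM NAD+ and 30 uM prostaglandin E2; NADH fluorescence (360/450 nm) read 5 times over 30-s intervals, last minus first.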
IMPase cell inh = IMPase inhibition in cells; CHO-M1 cells, IP1 accumulation, HTRF TR-FRET ratio; 120,000 tested, under 10 active; inhibition (IP1 accumulation), % at 46.1 µM; active = well fitted curve in the direction sought with a large enough effect in the signal ratio, not every such curve was filed as active; inconclusive = small, poorly fitted or top-dose-only effect, or a change in a side signal; inactive = no such curve, though single readings can be large or run the other way; the % refers to the signal ratio;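 note: cells stimulated with carbachol in lithium chloride buffer; plate controls were DMSO basal wells for no effect and reference inhibitor wells for full effect; higher means more IMPase inhibition seen as more IP1 and lower FRET ratio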
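CHO-M1 cells (CHO stably expressing M1 receptor), compound up to 46 uM final, stimulated with carbachol (50 uM as added) in buffer with 50mM LiCl, pH 7.4, 30 min at 37C. Cytosolic IP1 read by TR-FRET; AC50 from Hill fits.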
IMPase Li cell = cell-permeable IMPase inhibitors with lithium potentiation. Potency, µM (highest dose often 59.4 µM), without a hit: at the highest dose activity, negative = IMPase inhibition, hits mostly inhibitors. hit rate 0.35% among 210,000. CHO-M1 cells, IP1 TR-FRET (IP-One), carbachol + lithium;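 note: IP1 builds up when IMPase is blocked and the TR-FRET signal falls; potency is the fitted concentration of half-maximal effect; plate controls were basal vehicle for no effect and high inhibitor control for full effect; nearly all actives have a fitted effect of over 50% in size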
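Test compounds were applied to CHO-M1 cells previously cultured for 16–30 h at 2000 per well. A small lithium amount accompanied them; after 30 min at 37C, IP1 was quantified by TR-FRET.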
15-hLO-2 inh = blocks human 15-lipoxygenase 2 activity | O15296 | purified 15hLO-2, xylenol orange hydroperoxide absorbance | Potency, µM (highest dose often 57.1 µM), without a hit: top-dose activity change, negative = inhibition, hits mostly inhibitors | hit rate 0.56% among 110,000 | AID 881; note: potency is the fitted concentration of half-maximal effect; nearly all actives have a fitted effect of over 60% in size
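Purified human 15hLO-2 (50 nM final) preincubated with compounds 15 min at room temperature in 25 mM Hepes pH 7.5, 0.01% Triton X-100, then 45 uM arachidonic acid added for 90 min; hydroperoxide detected via ferrous/xylenol orange, 573/405 nm absorbance ratio.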
PNC assembly inh = blocks assembly of the perinucleolar compartment; PC3M PTB-GFP, PNC prevalence imaging, 16 h; stronger effect = lower value; activity change (PNC), negative = inhibition, % at 10 µM; hit rate 3.1% among 140,000; AID 2417;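 active = readout at or below -70, meaning at least 70% loss of cells showing the perinucleolar compartment, a nuclear body marking cancer cells; inconclusive = readout between -30 and a set limit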;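 note: plate controls were DMSO wells for no effect and camptothecin positive control wells for full effect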
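Compounds are pinned in duplicate onto adhered PC3M cells stably expressing GFP-tagged PTB and incubated 16 h at 37 C. Cells are then fixed, nuclei stained with Hoechst, and PNC-positive cells counted.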
The depositor's hits bear a star; ? = inconclusive; / = no result shown; [ ] = another dose, or the depositor's remark. Compounds with a hit are over-represented: about 5.3% of the library has one in this group of screens. Unless noted, calls come from the whole dose curve; as a rule, active = well fitted curve in the direction sought with a large enough effect; inconclusive = small, poorly fitted or top-dose-only effect, or another doubt; inactive = no such curve, though single readings can be large; an effect the other way counts as inactive or inconclusive. Unless noted, % is set by controls: 0 for no effect and ±100 for the full control effect.

SMILES | ALOX12 inhib | HPGD inh | IMPase cell inh | IMPase Li cell | 15-hLO-2 inh | PNC assembly inh
Cc1ccc(N2C(=O)NC(=O)/C(=C\c3cccn3C(C)(C)C)C2=O)cc1 | / | / | / | 5% | / | /
Cc1[nH]c2ccccc2c1/C=N/O | -7% | 13µM* | 8 | -12%[38.3 µM] | -1% | -86*
CC12CC(c3ccccc3O1)C(C(=O)OCc1ccccc1)C(=O)N2 (configuration not stated) | -1% | -6% | 15 | 11% | / | -119*
CCN(CC)C(=O)c1ccc(NC(=O)Cn2nc(C)c3ccccc3c2=O)cc1 | 7% | 10µM* | 0 | 18%[38.3 µM] | 2% | ?
COc1cc(C2SCC(=O)Nc3c2c(C)nn3-c2ccccc2)cc(OC)c1OC (configuration not stated) | 3% | -18% | 0 | 19%[38.3 µM] | -12% | 43
COC(=O)C1=Nc2ccccc2/C1=C\c1c(O)n(-c2cc(OC)ccc2OC)c(=O)[nH]c1=O | -13% | 14µM* | / | 1% | / | ?
COC[C@H]1OC(=O)c2coc3c2[C@@]1(C)C1=C(C3=O)[C@H]2CCC(=O)[C@@]2(C)C[C@H]1OC(C)=O | 6% | 32µM* | 34 | 15% | 12% | /
CC12CN3CC(C)(CN(C1)C3c1cccnc1)C2=O (configuration not stated) | 1% | 1% | 4 | -3%[38.3 µM] | -1% | -3
Cc1ccc(NP(=O)(Nc2ccc(C)cc2)Oc2ccccc2)cc1 | / | / | / | 2% | / | /
[N-]=[N+]=CC(=O)CC[C@H](N)C(=O)O | -6%[11.4 µM] | -5% | / | -11% | -3%[11.4 µM] | /
CCCCn1c(O)c(C(CC)=Nc2cccc(C(=O)O)c2)c(=O)[nH]c1=O | 4% | ? | 7 | 20%[38.3 µM] | 2% | -90*
CCC(C)N1C(=O)/C(=C/c2ccc3c(c2)CCN3CCCCl)C(=O)NC1=S (configuration not stated) | ? | 25µM* | 6 | 11% | / | ?
CCOC(=O)c1c(C)c(P(=S)(N2CCOCC2)N2CCOCC2)n(C)c1C | -3% | 25µM* | 8 | -6%[38.3 µM] | 12% | -121*
O=C1C=CC(=O)c2c1ccc1c2ccc2ccccc21 | ? | 11µM* | -1[20.6 µM] | 16% | ? | /
COc1cc(/C=C2\C(=O)NC(=O)N(CCc3ccc(F)cc3)C2=O)ccc1O | -24% | 13µM* | 3 | 5% | / | 22
CC(C)(C)c1cc(C=C(C#N)C#N)cc(C(C)(C)C)c1O | -25% | ? | 21 | 27% | -20% | /
COc1cc(C=C(C#N)C#N)cc(O)c1O | -9% | 32µM* | 23 | 47% | ? | /
CCN(CC)C(=O)c1ccc(NC(=O)CSc2nnnn2-c2cc(OC)ccc2OC)cc1 | -8% | 8.9µM* | -10 | 20%[38.3 µM] | -3% | 42
COC(=O)[C@H]1C(=O)[C@H](C(=O)OC)[C@@H]2CC[C@H]1N2C | 1%[11.4 µM] | 3% | / | 5% | -8%[11.4 µM] | /
COc1ccc(N=C(C)c2c(O)n(C)c(=O)n(C)c2=O)c(OC)c1 | 6% | -26% | 9 | 31%[38.3 µM] | 2% | 8
Cc1cc(Cl)ccc1OCCCC(=O)NCc1cccs1 | -3% | 32µM* | / | 6% | / | 24
O=C(O)Cc1ccc([N+](=O)[O-])cc1[N+](=O)[O-] | 0%[11.4 µM] | -3% | / | -5% | -10%[11.4 µM] | /
Cc1noc(C(=O)Nc2sc3c(c2C#N)CCC3)c1Cl | -2% | 25µM* | 1 | -4%[38.3 µM] | -9% | -20
CC(C)c1cc2c(c(O)c1O)[C@@]1(C(=O)O)CCCC(C)(C)[C@@H]1CC2 | ? | 16µM* | / | 24% | ? | /
Cc1ccccc1CN1CCN(C(=O)Cc2ccccc2)CC1 | / | / | / | 10% | / | /
SMILES | ALOX12 inhib | HPGD inh | IMPase cell inh | IMPase Li cell | 15-hLO-2 inh | PNC assembly inh
O=C(O)C[O][Sb][O]CC(=O)O | 7%[11.4 µM] | 0% | / | 2% | -6%[11.4 µM] | /
Oc1cccc(Cl)c1 | 3% | -7% | / | 4% | -12% | /
Cc1c(O)c(O)cc2c1CC=C1[C@]3(C)CC[C@]4(C)CC[C@@](C)(C(=O)O)CC4[C@]3(C)CC[C@]12C (some centres not stated) | -5% | 18µM* | / | -2% | ? | /
CCC(=NCc1ccc2c(c1)OCO2)c1c(O)n(C2CCCCC2)c(=O)[nH]c1=O | -22% | -29% | 9 | 24% | -10% | -83*
O=C(O)c1cc[c]([Hg][S]c2ncnc3nc[nH]c23)cc1 | ? | 0.22µM* | / | 8% | 2.5µM* | /
Cc1cc(/C=C2/C(=O)NC(=O)N(C)C2=O)c(C)n1-c1ccccc1 | / | / | / | 7% | / | /
C=CCN1C[C@@H](C)N([C@H](c2ccc(C(=O)N(CC)CC)cc2)c2cccc(OC)c2)C[C@H]1C | -3% | / | 13 | / | 17% | /
C=CCN1C(=O)NC(=O)/C(=C/c2ccoc2)C1=O | -1% | 25µM* | / | 0% | / | 43
CCN(CC)C(=O)c1ccc(NC(=O)c2ccc(-c3nn(C)c(=O)c4ccccc34)cc2)cc1 | / | / | -12 | 7% | / | /
Nc1ccccc1O.O.O=C(O)[C@H]1[O][Sb][O][C@H]1C(=O)O | -5%[11.4 µM] | -6% | / | 7% | -22%[11.4 µM] | /
Cc1cc(OC(=O)CCNC(=O)OC(C)(C)C)c2c3c(c(=O)oc2c1)CCC3 | 3% | ? | 13 | 9%[38.3 µM] | -7% | -109*
C/C=C1/C[N@@+]2(C)CC[C@]34C(=C(C=O)[C@H]1C[C@H]32)Nc1ccccc14 | / | / | / | -6% | / | /
CCCCN1C(=O)/C(=C/c2ccc(N(C)C)cc2)C(=O)N(Cc2ccco2)C1=O | -15% | 25µM* | 1 | -14%[38.3 µM] | -11% | 32
CN[C@H]1C[C@H]2O[C@@](C)([C@H]1OC)n1c3ccccc3c3c4c(c5c6ccccc6n2c5c31)C(=O)NC4 | 7% | ? | / | 5% | / | -115*
CCSC(=O)Cl | -2% | -9% | / | -5% | -1% | /
NCCSC(c1ccccc1)c1ccccc1 | 1%[11.4 µM] | -8% | / | 4% | 4%[11.4 µM] | /
CCOC(=O)c1ccccc1C(=O)OCC | 1% | -12% | / | 2% | 7% | /
Cc1[nH]n(-c2ccccc2)c(=O)c1C(C[N+](=O)[O-])c1ccccc1Cl (configuration not stated) | -5% | -12% | -1 | 28%[38.3 µM] | ? | 35
O=C1OC(c2cc(I)c(O)c(I)c2)(c2cc(I)c(O)c(I)c2)c2ccccc21 | ? | 11µM* | / | 23% | ? | /
CCCN(CCC)C(=O)Cc1c(-c2ccc(Cl)cc2)nc2c(Cl)cc(Cl)cn12 | -4% | -19% | 1 | 10µM* | -5% | /
CCOc1ccc(-n2nc3c(=S)[nH]nc(C)c3c2C)cc1 | 3% | 0% | / | 5µM* | / | -24
